For experiment [1], the system named is TRPC4 beta (transient receptor potential cation channel C4), mouse. Nature of the experiment: TRPC4 cation channel opening, retest – cell-based, Fluo4 calcium, HEK293 TRPC4beta/mu-opioid, duplicates, 10 µM, confirmation (AID 2426;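 active means fluorescence ratio normalized to control raised more than 50% in primary screen plus both repeat runs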;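 further: percent rise of integrated ratio over buffer wells lacking compound which define 0%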). The note with it: Fluo4 calcium fluorescence, at 10 µM; hits give high values.
In experiment [2] the test system is transient receptor potential cation channel C4 beta (TRPC4), mouse. Nature of the experiment: TRPC4 cation channel opening, second retest – cell-based, second round, Fluo4, HEK293 TRPC4beta/mu-opioid, 1 µM, confirmation (AID 2461;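 active means primary screen active and over 50% activation in each of two duplicate runs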;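 further: 0% = wells without test compound as baseline of integrated fluorescence ratio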). The note with it: Fluo4 calcium fluorescence, at 1 µM; hits give high values.
For experiment [3], the system named is TRPC4 (transient receptor potential cation channel C4 beta), mouse. The experiment can be described thus: potentiation of DAMGO EC20 TRPC4 response – cell-based, second round, Fluo-4, HEK293 TRPC4beta/mu-opioid, 1 µM, confirmation (AID 2554;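 active means primary screen hit whose fluorescence ratio, in both repeats, exceeds the weak agonist control mean by 3 SD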). The note with it: DAMGO EC20, Fluo-4 calcium flux, at 1 µM; hits give high values.
In experiment [4] the test system is TRPC4 beta (transient receptor potential cation channel C4), mouse. Nature of the experiment: potentiation of DAMGO EC20 TRPC4 response – cell-based, Fluo-4, HEK293 TRPC4beta/mu-opioid, confirmation (AID 2555;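 active means primary screen hit whose calcium fluorescence ratio, in both repeats, exceeds the weak agonist control mean by 3 SD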). As to conditions: DAMGO EC20, Fluo-4 calcium flux, at 10 µM; hits give high values. A general note: Calcium assays in cells follow changes in intracellular calcium, usually with a dye or a luminescent sensor.

Experiment [5] deals with Short transient receptor potential channel 4 (Mus musculus) (UniProt Q9QUQ5). The experiment can be described thus: blockers of DAMGO-evoked TRPC4 calcium flux – cell-based, Fluo4, HEK293 TRPC4beta/mu-opioid, confirmation (AID 2636;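 active means calcium signal cut by more than 3 SD below the full-agonist control yet still positive, in both repeats and the earlier primary screen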). As to conditions: at 10 µM; hits give high values.
The target is the same in experiment [6]. Nature of the experiment: blockers of DAMGO-evoked TRPC4 calcium flux – cell-based, second round, Fluo4, HEK293 TRPC4beta/mu-opioid, 1 µM, confirmation (AID 2637;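 active means calcium signal ratio cut to more than 3 SD under the fully stimulated control mean yet still positive, in both repeats and the primary screen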). As to conditions: at 1 µM; hits give high values.
Experiment [7] shares this target. Nature of the experiment: potentiation of DAMGO-evoked TRPC4 calcium signal – cell-based, HEK293 TRPC4/mu-opioid, Fluo-4 calcium, EC20 DAMGO, dose response (AID 434941;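 active means earlier screen potentiator hit that boosts the TRPC4 ion channel at some dose, with a dose response; inactive means no potentiation, no dose response, or not a prior hit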;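 further: calcium entry triggered by an EC20 dose of DAMGO at the co-expressed mu-opioid receptor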).
The target is the same in experiment [8]. The experiment can be described thus: block of DAMGO-driven TRPC4 calcium entry – cell-based, HEK293 TRPC4/mu-opioid, Fluo-4 calcium, dose response (AID 434942;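 active means primary screen inhibitor hit that blocks the TRPC4 channel at some tested dose, yielding a dose curve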).
The target in experiment [9] is Short transient receptor potential channel 6 (Mus musculus) (UniProt Q61143). Nature of the experiment: TRPC6 blockade by TRPC4 inhibitor hits – cell-based, HEK293, membrane potential dye, duplicate, selectivity assay for TRPC4 inhibitor project, confirmation (AID 434948;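 active means active in primary screen and both duplicates, each dropping signal beyond three positive-control SD with fluorescence still positive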). As to conditions: HEK293 TRPC6, membrane potential dye fluorescence, at 10 µM; inhibition: hits give high values, stimulated with maximal-effect acetylcholine unless noted; outcome: stimulated with maximal-effect acetylcholine unless noted.

The target is the same in experiment [10]. Nature of the experiment: TRPC6 opening by TRPC4 activator hits – cell-based, HEK293, membrane potential dye, duplicate, selectivity assay for TRPC4 activator project, confirmation (AID 434950;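 active means membrane potential signal rise above negative control mean plus 3 SD in both duplicates, also active in the earlier TRPC4 screen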;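 on activation: 0% = buffer only wells and 100% = acetylcholine maximal-effect wells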). The note with it: HEK293 TRPC6, membrane potential fluorescence, at 10 µM; activation: hits give high values; outcome: activation.
For experiment [11] the target is unchanged. The experiment can be described thus: positive modulators of mouse TRPC6 channel – HEK293 cells, membrane potential dye, duplicate, selectivity assay for TRPC4 potentiator project, confirmation (AID 434952;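 active means compound raising the membrane signal above positive-control mean plus 3 SD in both repeats, and a primary screen hit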). As to conditions: HEK293 TRPC6, membrane potential dye fluorescence, at 10 µM; maximal acetylcholine added after compound unless noted.
Experiment [12] addresses Short transient receptor potential channel 4 (Mus musculus) (UniProt Q9QUQ5). The experiment can be described thus: calcium flux activators in TRPC4/5HT1a cells, counter-screen for TRPC4 activator project, cell-based, second counter screen, HEK293 TRPC4/5HT1a, Fluo-4 (AID 434977;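 active means calcium signal rise above buffer-control mean plus 5 SD in both duplicates, and also a hit in the primary screen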;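 on activation: plate controls were assay buffer for no effect and maximal serotonin response for full effect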). The note with it: Fluo-4 calcium flux, at 10 µM; hits give high values.
The nature of experiment [13]: serotonin-gated TRPC4 signal block – cell-based, second counter screen, HEK293 TRPC4/5HT1a, Fluo-4, counter-screen for TRPC4 inhibitor project, confirmation (AID 434978;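 active means primary screen active whose calcium signal fell more than 3 SD beyond the full-serotonin control mean in both duplicate plates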;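 further: serotonin given first at submaximal then at maximal dose after compound preincubation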). The note with it: Fluo-4 calcium flux, at 10 µM; inhibition: hits give high values, serotonin added to trigger calcium flux unless noted; outcome: serotonin added to trigger calcium flux unless noted.

The test system of experiment [14] is TRPC4 (mouse), co-expressed with 5HT1a in HEK293. The experiment can be described thus: enhancement of serotonin-evoked TRPC4 response – cell-based, second counter screen, HEK293 TRPC4/5HT1a, Fluo-4, counter-screen for TRPC4 potentiator project, confirmation (AID 434979;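 active means signal rise over 3 SD above mean of control wells given weak agonist, in both repeats and first screen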). The note with it: Fluo-4 calcium flux, at 10 µM; outcome: serotonin added at its EC20 dose unless noted; potentiation: hits give high values, serotonin added at its EC20 dose unless noted.

Experiment [15] can be described thus: nonspecific calcium rise without TRPC4 – cell-based, HEK293 mu-opioid receptor line, counter-screen for TRPC4 activator project, confirmation (AID 449723;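 active means hit in primary screen, with calcium signal over 5 SD above buffer well mean in both duplicates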;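 further: counter screen cells carry the mu-opioid receptor alone and lack TRPC4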). As to conditions: HEK293 mu-opioid cells, Fluo-4 calcium fluorescence, at 10 µM; hits give high values.
Experiment [16] is described as follows: nonspecific potentiation of DAMGO calcium response – cell-based, HEK293 mu-opioid receptor line, counter-screen for TRPC4 allosteric potentiator project, confirmation (AID 449724;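 active means calcium signal rise more than 3 SD above the low-dose agonist control mean, in both duplicate plates and the primary screen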;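 further: HEK293 cells carrying mu-opioid receptor only with no TRPC4 channel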). As to conditions: HEK293 mu-opioid receptor cells, Fluo-4 calcium flux, at 10 µM; compound added before EC20 DAMGO stimulus unless noted.
Experiment [17] can be described thus: nonspecific flux increase, KCNQ1-free cells – parental CHO cells, counter-screen for KCNQ1 potentiator project (AID 493006). As to conditions: parental CHO-K1 cells, FluxOR thallium flux, at 10 µM; hits give high values. (In general: A counterscreen serves to expose hits that act by an unwanted route or on another target.)
Experiment [18] deals with Potassium voltage-gated channel subfamily KQT member 1 (Homo sapiens) (UniProt P51787). The experiment can be described thus: enhancement of KCNQ1 channel thallium flux – FluxOR thallium flux, CHO cells, duplicates, confirmation (AID 493007;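 active means potentiation averaged over duplicate wells exceeding buffer-only control mean by more than 3 SD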;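 on outcome: cells depolarized by a potassium plus thallium sulfate stimulus after compound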;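 on potentiation: 0% = buffer-only wells and 100% = R-L3 activator control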). As to conditions: KCNQ1 cell line, FluxOR thallium flux fluorescence, at 10 µM; hits give high values, % of reference activator effect, buffer zero.

Experiment [19] concerns the target Potassium voltage-gated channel subfamily KQT member 2 (Rattus norvegicus) (UniProt O88943). The experiment can be described thus: KCNQ2 thallium flux enhancement – KCNQ2-CHO-K1 cells, selectivity assay for KCNQ1 potentiator project (AID 493009;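 active means mean duplicate potentiation above the buffer control mean plus 5 SD of buffer wells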;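 further: assay conditions were tuned for KCNQ1 rather than KCNQ2 modulators; signal is max minus min fluorescence divided by baseline after thallium stimulus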). As to conditions: FluxOR thallium flux fluorescence, at 10 µM; hits give high values, scaled: buffer 0, activator control 100.

Experiment [20] deals with Potassium voltage-gated channel subfamily KQT member 1 (Homo sapiens) (UniProt P51787). The experiment can be described thus: KCNQ1 activators by electrophysiology – IonWorks patch clamp, KCNQ1-CHO cells, orthogonal assay for KCNQ1 potentiator project, confirmation (AID 493184;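 active means current rise at least 3 SD above the untreated control mean in each of two repeat wells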). As to conditions: automated patch clamp current, at 10 µM.
Experiment [21] concerns the target Potassium voltage-gated channel subfamily E member 1 (Homo sapiens) + Potassium voltage-gated channel subfamily KQT member 1 (Homo sapiens) (UniProt P15382+P51787). The experiment can be described thus: KCNQ1-E1 channel activation – thallium flux, CHO-K1 KCNQ1/E1 cells, selectivity assay for KCNQ1 potentiator project, confirmation (AID 493186;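 active means mean duplicate activation above the buffer control mean plus 5 SD of those controls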). The note with it: FluxOR thallium flux, at 10 µM.

For some of these results: Potency and affinity values are given separately. The source made the active and inactive calls.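 How the source made its calls, unless noted: active means duplicate-averaged activation above buffer control mean plus 5 SD of those controls; inactive means the rest.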

Chain of Short transient receptor potential channel 4 (Mus musculus) (Q9QUQ5 whole entry, looked up): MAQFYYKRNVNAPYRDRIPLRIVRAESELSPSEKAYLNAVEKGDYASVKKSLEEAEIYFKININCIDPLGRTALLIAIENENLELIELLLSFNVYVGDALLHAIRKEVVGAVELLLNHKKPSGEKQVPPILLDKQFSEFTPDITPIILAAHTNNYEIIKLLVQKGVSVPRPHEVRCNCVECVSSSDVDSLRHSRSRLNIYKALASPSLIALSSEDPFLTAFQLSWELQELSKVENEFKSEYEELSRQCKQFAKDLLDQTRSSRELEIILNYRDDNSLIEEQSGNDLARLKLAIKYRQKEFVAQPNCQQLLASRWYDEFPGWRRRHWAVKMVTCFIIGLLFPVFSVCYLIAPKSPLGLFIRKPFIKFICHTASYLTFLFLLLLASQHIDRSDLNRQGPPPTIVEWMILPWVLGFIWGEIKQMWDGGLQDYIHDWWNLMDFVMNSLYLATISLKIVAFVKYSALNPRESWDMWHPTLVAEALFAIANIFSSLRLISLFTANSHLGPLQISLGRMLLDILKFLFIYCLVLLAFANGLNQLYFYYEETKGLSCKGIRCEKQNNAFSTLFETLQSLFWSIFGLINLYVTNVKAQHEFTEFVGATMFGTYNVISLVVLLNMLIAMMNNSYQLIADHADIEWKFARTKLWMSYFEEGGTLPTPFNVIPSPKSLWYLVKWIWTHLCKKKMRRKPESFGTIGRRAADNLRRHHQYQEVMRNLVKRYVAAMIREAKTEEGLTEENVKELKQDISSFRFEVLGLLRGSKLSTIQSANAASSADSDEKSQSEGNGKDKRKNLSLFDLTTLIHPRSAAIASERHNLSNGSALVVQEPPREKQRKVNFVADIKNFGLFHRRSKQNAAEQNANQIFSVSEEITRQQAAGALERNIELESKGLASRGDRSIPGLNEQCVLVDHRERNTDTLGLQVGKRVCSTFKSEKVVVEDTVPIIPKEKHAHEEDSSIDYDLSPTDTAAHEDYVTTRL
Chain of Potassium voltage-gated channel subfamily KQT member 2 (Rattus norvegicus) (O88943 whole entry, looked up): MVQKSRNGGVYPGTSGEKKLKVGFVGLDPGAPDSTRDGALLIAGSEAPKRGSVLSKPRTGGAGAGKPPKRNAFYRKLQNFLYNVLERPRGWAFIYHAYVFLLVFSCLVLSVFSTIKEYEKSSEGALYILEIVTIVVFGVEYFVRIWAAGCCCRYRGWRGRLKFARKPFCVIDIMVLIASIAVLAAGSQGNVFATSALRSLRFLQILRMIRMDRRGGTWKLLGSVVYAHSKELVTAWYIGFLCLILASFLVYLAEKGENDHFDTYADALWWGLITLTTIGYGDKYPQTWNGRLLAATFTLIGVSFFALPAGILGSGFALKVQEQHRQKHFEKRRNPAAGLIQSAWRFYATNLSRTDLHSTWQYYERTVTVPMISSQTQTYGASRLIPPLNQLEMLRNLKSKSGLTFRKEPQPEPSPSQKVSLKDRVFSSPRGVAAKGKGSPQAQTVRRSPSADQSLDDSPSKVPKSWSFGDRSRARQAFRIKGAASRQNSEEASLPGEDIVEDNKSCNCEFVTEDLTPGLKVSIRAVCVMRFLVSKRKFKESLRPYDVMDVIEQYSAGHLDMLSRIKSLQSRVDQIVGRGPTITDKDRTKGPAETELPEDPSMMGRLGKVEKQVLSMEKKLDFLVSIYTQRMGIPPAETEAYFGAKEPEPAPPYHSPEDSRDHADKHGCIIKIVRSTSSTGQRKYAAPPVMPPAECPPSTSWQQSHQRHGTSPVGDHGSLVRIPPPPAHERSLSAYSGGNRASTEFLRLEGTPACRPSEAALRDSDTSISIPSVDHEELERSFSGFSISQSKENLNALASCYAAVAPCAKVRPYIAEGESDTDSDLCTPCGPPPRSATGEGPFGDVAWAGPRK
Chain of Potassium voltage-gated channel subfamily E member 1 (Homo sapiens) + Potassium voltage-gated channel subfamily KQT member 1 (Homo sapiens) (P51787 whole entry, looked up): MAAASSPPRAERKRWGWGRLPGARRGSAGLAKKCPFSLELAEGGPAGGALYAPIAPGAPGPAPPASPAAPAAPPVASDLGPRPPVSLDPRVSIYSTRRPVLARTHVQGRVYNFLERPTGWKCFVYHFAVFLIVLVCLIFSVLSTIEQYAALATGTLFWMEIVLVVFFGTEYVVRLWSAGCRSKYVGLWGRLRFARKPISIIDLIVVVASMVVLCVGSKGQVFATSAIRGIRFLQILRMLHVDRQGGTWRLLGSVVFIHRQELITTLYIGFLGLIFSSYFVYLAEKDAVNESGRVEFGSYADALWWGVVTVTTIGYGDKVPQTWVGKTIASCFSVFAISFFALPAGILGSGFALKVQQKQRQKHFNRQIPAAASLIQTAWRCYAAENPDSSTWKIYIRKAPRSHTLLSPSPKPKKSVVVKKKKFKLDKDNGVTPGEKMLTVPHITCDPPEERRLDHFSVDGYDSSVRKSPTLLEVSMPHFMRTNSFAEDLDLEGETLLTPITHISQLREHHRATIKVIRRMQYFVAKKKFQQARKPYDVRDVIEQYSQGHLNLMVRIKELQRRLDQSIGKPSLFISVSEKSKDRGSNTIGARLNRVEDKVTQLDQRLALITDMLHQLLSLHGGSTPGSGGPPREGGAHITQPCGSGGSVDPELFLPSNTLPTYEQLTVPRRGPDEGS
Chain of Potassium voltage-gated channel subfamily KQT member 1 (Homo sapiens) (P51787 whole entry, looked up): as above
Chain of Short transient receptor potential channel 6 (Mus musculus) (Q61143 whole entry, looked up): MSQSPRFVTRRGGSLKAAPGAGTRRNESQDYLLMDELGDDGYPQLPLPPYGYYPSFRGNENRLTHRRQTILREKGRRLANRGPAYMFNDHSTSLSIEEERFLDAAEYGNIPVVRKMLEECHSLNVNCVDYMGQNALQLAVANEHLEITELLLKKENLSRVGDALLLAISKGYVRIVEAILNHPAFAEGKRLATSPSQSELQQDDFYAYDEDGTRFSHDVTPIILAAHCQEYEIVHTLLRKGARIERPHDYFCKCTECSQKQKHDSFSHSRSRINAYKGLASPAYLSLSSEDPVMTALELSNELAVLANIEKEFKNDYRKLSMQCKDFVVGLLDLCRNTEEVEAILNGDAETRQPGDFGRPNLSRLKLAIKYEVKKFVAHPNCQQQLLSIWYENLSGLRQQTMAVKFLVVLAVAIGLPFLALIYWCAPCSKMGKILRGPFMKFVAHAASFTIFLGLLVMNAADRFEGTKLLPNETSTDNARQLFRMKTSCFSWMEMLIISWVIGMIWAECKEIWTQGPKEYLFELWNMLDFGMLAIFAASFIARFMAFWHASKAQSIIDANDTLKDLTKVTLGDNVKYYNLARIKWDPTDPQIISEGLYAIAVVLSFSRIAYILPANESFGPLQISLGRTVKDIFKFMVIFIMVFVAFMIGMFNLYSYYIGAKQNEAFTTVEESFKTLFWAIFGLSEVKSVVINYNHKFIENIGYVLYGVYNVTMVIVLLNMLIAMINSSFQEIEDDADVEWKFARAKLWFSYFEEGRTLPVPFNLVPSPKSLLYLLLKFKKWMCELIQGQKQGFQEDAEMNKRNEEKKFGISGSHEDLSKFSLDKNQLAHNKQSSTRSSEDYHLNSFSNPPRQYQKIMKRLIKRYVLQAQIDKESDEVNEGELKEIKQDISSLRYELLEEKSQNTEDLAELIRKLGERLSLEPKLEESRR

`CCOC(=O)C1(CCc2ccccc2)CCN(Cc2ccc(NC(C)=O)cc2)CC1`: the activation in experiment [1] is 83% (active); in [2], 90% (active); in experiment [10], 41.5% (active). Also, the outcome in experiment [3], in experiment [4], in [5], in experiment [6], in [7] and in [8] was inactive. Also, the molecule was called inactive in experiment [9], in experiment [11], in [12], in [13], in [14] and in experiment [15]. Besides, the outcome in experiment [16] was inactive.
As to `CC(N)Cc1c[nH]c2cc3c(cc12)OCCO3` (stereo unspecified), the activation is 195% (active) in experiment [1], 60% (active) in experiment [2] and 107% (active) in experiment [12]. Besides, the result in experiment [3], in experiment [4], in experiment [5], in [6], in experiment [7] and in experiment [8] was inactive. Also, the molecule was classed as inactive in [10] and in [15]. The outcome in experiment [9], in [11], in experiment [13], in [14] and in experiment [16] was “inactive [setting not given]” throughout.
On to `O=C(c1ccc2c3c(cccc13)CC2)C1CCCN(CC2CC2)C1` (stereo unspecified), for which the activation in [1] is 164% (active); in experiment [2], 79% (active); in experiment [10], 75.5% (active); in experiment [12] it was 61.9% (active). The outcome in [3], in experiment [4], in experiment [5], in experiment [6], in experiment [7] and in experiment [8] was inactive. The call in experiment [9], in experiment [11], in experiment [13], in experiment [14], in [15] and in [16] was inactive.
For the molecule `O=[N+]([O-])c1ccc(N2CCOCC2)c2ccncc12`, the outcome in [17], in experiment [18], in experiment [19], in [20] and in [21] was inactive.
As for `CC1(C)CSC(=NCc2ccccc2)N1`, the result in [17], in [19], in experiment [20] and in [21] was inactive. For the same molecule, the potentiation in experiment [18] is 23% (active).
As to `COc1ccc2c(c1)/C(=C/c1cnc[nH]1)C(=O)N2`, the outcome in experiment [17], in experiment [18], in experiment [19], in experiment [20] and in experiment [21] was inactive.
Regarding `Cc1ccccc1-n1c(O)c(/C=N/N2CCOCC2)c(=O)[nH]c1=S`, the outcome in [17], in [18], in experiment [19] and in experiment [20] was inactive.
For `CC1(C)C[C@H]2C=C(C=O)[C@]3(C=O)C[C@]3(C)[C@H]2C1`, the result in experiment [17], in [19], in [20] and in experiment [21] was inactive. The potentiation in experiment [18] was 24% (active).
Regarding `c1ccc2c(c1)Sc1ccccc1N2CC1CN2CCC1CC2` (stereo unspecified), the outcome in experiment [17], in experiment [18], in [19] and in experiment [20] was inactive.
